# SENP6 block: SENP6 protease inhibitors, primary screen, biochemical, luminescence, uHTS. Recombinant SENP6 catalytic domain, aminoluciferin luminescence. inhibition, % at 10 µM. hit rate 1.8% among 330,000;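 active = inhibition above about 50% at the single tested dose, limit read from the data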
# AHR activator: AHR activators, primary screen, cell-based, luminescence, luciferase reporter, human | hit rate 2.5% among 320,000 | activation, % at 5 µM | AHR-responsive luciferase reporter cells | Aryl hydrocarbon receptor (Homo sapiens), P35869; in the data active = activation above about 47%
# SENP8 block-1: SENP8 protease inhibitors, primary screen, biochemical, luminescence. Sentrin-specific protease 8 (Homo sapiens), Q96LD8. purified SENP8, Z-RLRGG-aminoluciferin cleavage. inhibition, % at 10 µM. hit rate 1.2% among 330,000. AID 2540, 2010; in the data active = inhibition above about 50%
# Target sequence (Q96LD8 whole entry, looked up): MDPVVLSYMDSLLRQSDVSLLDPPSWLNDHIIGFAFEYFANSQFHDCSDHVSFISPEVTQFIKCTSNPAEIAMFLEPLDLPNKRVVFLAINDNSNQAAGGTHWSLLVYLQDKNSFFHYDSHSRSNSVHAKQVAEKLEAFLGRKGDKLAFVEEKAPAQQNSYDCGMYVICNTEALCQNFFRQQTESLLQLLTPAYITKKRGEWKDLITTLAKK
# EBI2 antag: EBI2 receptor antagonists, beta-arrestin recruitment, primary screen, cell-based, luminescence, 7a,25-OHC stimulation, uHTS; hit rate 0.81% among 360,000; AID 651636, 2012; inhibition, % at 5 µM; 7a,25-OHC stimulated; in the data active = inhibition above about 38%;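 also: enzyme fragment complementation signal reports receptor beta-arrestin coupling in cells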
# SENP8 block-2: human SENP8 protease inhibitors, primary screen, biochemical, fluorescence, Nedd8 protein substrate, uHTS | Sentrin-specific protease 8 (Homo sapiens), Q96LD8 | recombinant SENP8 | inhibition, % at 20 µM | hit rate 0.64% among 360,000 | AID 602440, 2012; in the data active = inhibition mostly above about 40%, no sharp cut-off; inactive = mostly below about 27%
# SENP7 block: SENP7 protease inhibitors, primary screen, biochemical, luminescence, uHTS | hit rate 1.5% among 330,000 | Sentrin-specific protease 7 (Homo sapiens), Q9BQF6 | inhibition, % at 5 µM | recombinant SENP7, Z-RLRGG-aminoluciferin luminescence, 40 min;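 active = inhibition above about 50% at the single test dose, limit read from the data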
# SENP8 conf: SENP8 protease inhibitors, retest, confirmation, biochemical, luminescence, single concentration; shares compounds with SENP7 block; Recombinant SENP8, Z-RLRGG-aminoluciferin luminescence, 60 min; inhibition, % at 12.5 µM; hit rate 40% among 6,200; AID 488912, 2010;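 active = mean inhibition across replicates above about 50%, limit read from the data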
# SENP6 conf: SENP6 protease inhibitors, confirmation, biochemical, luminescence, single concentration | inhibition, % at 12.5 µM | hit rate 58% among 6,200 | shares compounds with SENP7 block | recombinant SENP6, Z-RLRGG-aminoluciferin luminescence
# SENP7 confirm: SENP7 protease inhibitors, retest, confirmation, biochemical, luminescence, single concentration. shares compounds with SENP7 block. recombinant SENP7, Z-RLRGG-aminoluciferin luminescence, 40 min. inhibition, % at 12.5 µM. hit rate 69% among 6,200. AID 488917, 2010
# Casp3 SENP sel: caspase-3 protease inhibitors, confirmation, selectivity assay for SENP inhibitor project, biochemical, single concentration. hit rate 60% among 6,200. inhibition, % at 12.5 µM. purified caspase-3, Z-DEVD-aminoluciferin luminescence, 60 min. shares compounds with SENP7 block;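 active = mean inhibition above about 50%, limit read from the data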
# Target sequence (P42574 28-227 limits assumed): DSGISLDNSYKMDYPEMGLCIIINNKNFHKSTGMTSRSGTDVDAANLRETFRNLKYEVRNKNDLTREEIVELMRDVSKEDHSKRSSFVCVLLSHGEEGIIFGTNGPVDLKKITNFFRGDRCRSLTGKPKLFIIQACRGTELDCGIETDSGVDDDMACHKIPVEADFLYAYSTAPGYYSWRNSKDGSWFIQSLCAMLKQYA
# Luc interf: counter-screen for SENP inhibitors: luminescence interference. Pre-incubated SENP8/Z-RLRGG-aminoluciferin, luciferase luminescence interference. shares compounds with SENP7 block. AID 488919. hit rate 39% among 6,200. inhibition, % at 12.5 µM;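 active = mean inhibition above about 50% when retested at one dose, limit read from the data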
# Numbers stand for hits; 0 = inactive; - = no result shown. Rows were chosen to be rich in hits. Some 5% of all compounds tested hit in one or more screens of this group.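 The calls were made as follows, unless noted: active = mean inhibition above about 50% in the one-dose retest (limit read from the data); inactive = the rest.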
SMILES,SENP6 block,AHR activator,SENP8 block-1,EBI2 antag,SENP8 block-2,SENP7 block,SENP8 conf,SENP6 conf,SENP7 confirm,Casp3 SENP sel,Luc interf
Cc1ccc(C(=O)Nc2nc3c(s2)CCCC3)o1,94.1,0,81.7,0,0,92.8,0,89.6,100.0,93.1,0
COc1ccccc1N1CCN(C(=O)c2ccc(CN3CCOCC3)cc2)CC1,0,0,0,0,0,0,-,-,-,-,-
COc1ccc(CC(=O)Nc2nnc(C(C)(C)C)s2)cc1OC,0,0,0,0,0,0,-,-,-,-,-
COc1ccc(-c2cc(C(=O)Nc3ccccc3F)on2)cc1,0,0,0,0,0,69.8,0,0,0,0,0
Nc1cccc2c1C(=O)N(CCOc1ccccc1F)C2=O,83.1,76.6,72.9,0,0,73.0,79.2,79.8,95.2,78.7,82.9
CC(C)NC(=O)C1(C)CSCC(=O)N1Cc1cccc(C(F)(F)F)c1 (configuration not stated),-,-,-,0,0,-,-,-,-,-,-
CC(C)(C)c1ccc(C(=O)O/N=C(\N)c2ccccc2)cc1,92.6,0,90.4,0,0,94.7,95.6,96.5,101.6,92.1,0
COc1cc(OC)c2c(c1)O/C(=C\c1ccccc1)C2=O,68,0,57,0,0,54,72,68,83,0,72
Cc1cc(NCCCn2ccnc2)n2ncc(-c3ccccc3)c2n1,67,0,0,0,0,55,53,52,82,60,0
COc1cccc(-c2cc(C(F)(F)F)c(C#N)c(=O)[nH]2)c1,85,0,85,0,0,0,0,70,85,70,77
O=c1oc2ccccc2cc1-c1nc2ccccc2o1,89.6,0,71.6,0,0,85.0,53.6,85.5,97.7,93.8,0
CCCC(=O)Nc1ccc(C2C(=O)c3ccccc3C2=O)cc1,75,0,56,0,0,0,0,80,94,93,80
CC(=O)Nc1ccc(N/C=C(\C=O)c2nc3ccccc3o2)cc1,0,0,0,0,0,0,-,-,-,-,-
O=C(O)c1ccc(N/N=C/c2ccc(-c3cccc(Cl)c3)o2)cc1,0,128.0,57.8,0,0,0,82.5,82.1,90.4,0,82.5
Nc1c(C(=O)Nc2ccccc2)nnn1-c1ccc2c(c1)OCCO2,85,0,76,0,0,82,85,84,97,82,70
CC(C)COC(=O)N1CCCCC1c1cc(C(=O)Nc2ccccc2)no1 (configuration not stated),-,-,-,0,0,-,-,-,-,-,-
NC(=O)C1CCN(C2=C(NS(=O)(=O)c3ccccc3)C(=O)c3ccccc3C2=O)CC1,0,0,0,0,0,0,-,-,-,-,-
Cc1sc(NC(=O)c2ccco2)nc1-c1ccccc1,51,0,0,0,0,0,0,0,72,0,61
CC1CN(C(=O)c2cc3c(=O)n4ccccc4nc3n2C)CC(C)O1 (configuration not stated),0,0,0,0,0,0,-,-,-,-,-
c1ccc2nc(-c3ccc(N4CCOCC4)cc3)ccc2c1,93,0,81,0,0,97,66,80,93,76,0
CC(=O)/C(=C/N(C)C)C(=O)Nc1ccc(Cl)cc1Cl,0,0,78,0,0,0,70,66,92,81,77
Nc1ccc2nn(-c3cc([N+](=O)[O-])ccc3O)nc2c1,0,0,0,0,0,0,-,-,-,-,-
O=C(Cn1c2ccc(F)cc2c2nc3n(c(=O)c21)CCS3)NCC1CCCO1 (configuration not stated),0,0,0,0,0,0,-,-,-,-,-
COc1ccccc1NS(=O)(=O)c1ccc(N/N=C/c2ccccc2OCC(=O)O)c([N+](=O)[O-])c1,0,0,0,0,0,0,-,-,-,-,-
COc1ccccc1NC(=O)CSCc1nc2ccccc2[nH]1,0,0,0,0,0,0,-,-,-,-,-
SMILES,SENP6 block,AHR activator,SENP8 block-1,EBI2 antag,SENP8 block-2,SENP7 block,SENP8 conf,SENP6 conf,SENP7 confirm,Casp3 SENP sel,Luc interf
CN1c2cccc3cccc(c23)N(C)C1(C)C,72,0,0,0,0,0,0,0,0,0,0
CCOC(=O)C1CCCN(C(=O)c2cc3ccc(OC)cc3[nH]2)C1 (configuration not stated),0,-,0,0,0,0,-,-,-,-,-
COc1cccc(C(=O)NNC2OC(CO)C(O)C2O)c1 (configuration not stated),0,0,0,0,0,0,-,-,-,-,-
COc1ccc(CCNC(=O)COc2ccc(C)nc2[N+](=O)[O-])cc1OC,0,0,0,0,0,0,-,-,-,-,-
C/C(=N\Nc1nncc2ccccc12)c1ccc(O)cc1,67,0,0,0,0,0,0,0,0,0,0
Brc1ccc(NCc2nnc3n2CCCCC3)cc1,0,0,0,0,0,99,0,0,0,0,0
COc1ccc(/C(N)=N/OC(=O)CSc2ccccc2)cc1,76.6,0,0,0,0,63.0,56.7,65.1,86.7,-,0
O=C(Nc1ccccc1)c1ccc(-c2ccccc2Cl)o1,66,0,0,0,0,60,0,0,82,0,0
O=C(O)c1ccc(/C=C2\SC(=S)N(Nc3ccccc3)C2=O)cc1,95.1,0,82.4,0,0,78.3,92.2,91.9,98.3,84.2,76.3
Cc1cccc2c1cnn2C(=O)Nc1cc(F)ccc1F,61.2,0,0,0,0,0,0,0,0,0,0
O=C(O)c1ccc(-n2nnc3ccccc32)c([N+](=O)[O-])c1,0,0,0,0,0,0,-,-,-,-,-
CCOC(=O)C1CCN(Cc2ccc(O)c(OC)c2)CC1,96,0,0,0,0,0,0,0,0,0,0
O=C(Nc1nc(COc2ccccc2)cs1)C1CCC1,54,0,0,0,0,0,0,0,0,0,0
N#C/C(=C/c1ccco1)c1nc2ccccc2s1,0,0,85.8,0,0,77.8,81.8,86.5,95.0,85.2,54.9
